Test results: PubChem BioAssay (NCI)
About 79,000 compounds went through this panel and 15% of them were active in at least one assay; those are over-represented in the sample as a whole. A number with no mark means an inactive call. The source made the active and inactive calls. Cut-off read from the data, not from the text of the source: active = growth inhibition above about 70%; inactive = the rest.

Tests used:
[1] = NCI Yeast Anticancer Drug Screen. Data for the rad50 strain (AID 155);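 note: 0% = growth of vehicle-only cultures of the same strain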; details: S. cerevisiae rad50 strain growth inhibition, stronger effect = higher value
How it was run: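 Yeast carrying a defined DNA repair defect were exposed to test compounds, and growth was compared with vehicle-treated controls to give percent inhibition.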

[2] = NCI Yeast Anticancer Drug Screen. Data for the mec2-1 strain (AID 157); details: S. cerevisiae mec2-1 strain, stronger effect = higher value
How it was run: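 Growth inhibition is read against vehicle-treated controls after compound exposure of the mec2-1 yeast strain, which is defective in DNA damage repair or cell cycle control.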

[3] = NCI Yeast Anticancer Drug Screen. Data for the sgs1 mgt1 strain (AID 161);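 note: 0% = growth of cultures given vehicle only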; details: S. cerevisiae sgs1 mgt1 strain, stronger effect = higher value
How it was run: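 Compounds are added to genetically altered yeast, and growth is compared with cultures given vehicle alone to give percent inhibition.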

[4] = NCI Yeast Anticancer Drug Screen. Data for the cln2 rad14 strain (AID 165);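 note: 0% = growth equal to vehicle treated cultures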; details: S. cerevisiae cln2 rad14 strain, stronger effect = higher value
How it was run: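 Growth inhibition, relative to vehicle-treated controls, is the read-out. The test organism is a yeast strain with defined genetic alterations, cln2 rad14.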

[5] = NCI Yeast Anticancer Drug Screen. Data for the bub3 strain (AID 167); details: S. cerevisiae bub3 mutant strain, stronger effect = higher value
How it was run: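 Compounds were applied to a genetically altered yeast strain carrying a cell-cycle control defect. Growth inhibition was scored against vehicle-treated controls.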

[6] = NCI Yeast Anticancer Drug Screen. Data for the mlh1 rad18 strain (AID 175); details: S. cerevisiae mlh1 rad18 strain growth inhibition, stronger effect = higher value
How it was run: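 Cells of a genetically altered yeast strain, deficient in DNA damage repair, were treated with compound. Their growth was then compared with that of vehicle-treated cultures to give inhibition.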

[7] = at 5.0 µM (retest, dose inferred, filed as 0.5)
[8] = at 50.0 µM (retest, dose inferred, filed as 5.0)

| SMILES | growth inhibition [1, 7] | growth inhibition [1, 8] | growth inhibition ([1]; at 50.0 µM) | growth inhibition [2, 7] | growth inhibition [2, 8] | growth inhibition ([2]; at 50.0 µM) | growth inhibition [3, 7] | growth inhibition [3, 8] | growth inhibition ([3]; at 50.0 µM) | growth inhibition [4, 7] | growth inhibition [4, 8] | growth inhibition ([4]; at 50.0 µM) | growth inhibition [5, 7] | growth inhibition [5, 8] | growth inhibition ([5]; at 50.0 µM) | growth inhibition [6, 7] | growth inhibition [6, 8] | growth inhibition ([6]; at 50.0 µM) |
| --- | --- | --- | --- | --- | --- | --- | --- | --- | --- | --- | --- | --- | --- | --- | --- | --- | --- | --- |
| CCCCCCCCCCCCCCCCCC[N+]1(C)CCC[N+](C)(CCCCCCCCCCCCCCCCCC)CC1 (centres undefined) | 2% | 26% | 41.8% | -3% | 17% | 83.4% (active) | 2% | 53% | 47% | 0% | 3% | 7.9% | 0% | 77% (active) | 50.6% | 2% | 24% | 84% (active) |
| O=c1nc(-c2ccccc2)cc(-c2ccccc2O)[nH]1 | -11% | 93% (active) | 44.1% | -1% | 25% | 16.3% | -1% | 40% | 30.4% | 19% | 61% | 33.8% | 0% | 87% (active) | 16.9% | 1% | 68% | 33.5% |
| NC(=O)c1ccccc1OC(=O)NCCO | 6% | -3% | 3.2% | -2% | -5% | -1.7% | 3% | 2% | -1.2% | -1% | -7% | 35.8% | -4% | 3% | 1.7% | 0% | 7% | 7.35% |
| O=C(Nc1ccccc1)C(F)(F)C(F)(F)C(F)(F)F | 6% | 2% | 12.6% | -1% | -24% | 12.7% | 17% | 14% | -0.35% | 5% | 5% | 26.1% | 15% | 27% | -1% | 5% | 28% | 11.6% |
| CCOC(=O)c1ccc(O)c(OC)c1 | -2% | 10% | 2% | 7% | 3% | 1.5% | 3% | 2% | -18.6% | -5% | 5% | -13.8% | 61% | 93% (active) | 90.2% (active) | -3% | 0% | -7.1% |
| O=C(N/N=C/c1cc(Br)ccc1O)c1ccccc1 | 59% | 61% | -23.9% | 32% | 53% | -18.9% | 64% | 82% (active) | 5.65% | 21% | 25% | -33.9% | 79% (active) | 89% (active) | -12.6% | 92% (active) | 90% (active) | -6.75% |
| N#CC(C#N)=c1c2nsnc2c(=C(C#N)C#N)c2nsnc12 | 71% (active) | 88% (active) | -9.1% | 19% | 82% (active) | -1.6% | 52% | 90% (active) | -9.75% | 55% | 83% (active) | -47.7% | 60% | 91% (active) | -14.2% | 36% | 87% (active) | 7.45% |
| Cc1c(Cl)ccc2c1NC(=O)C2(O)CC(=O)c1ccc(Cl)cc1 (centres undefined) | 13% | 98% (active) | 99.2% (active) | 14% | 99% (active) | 99% (active) | 31% | 100% (active) | 99.2% (active) | 31% | 98% (active) | 99.3% (active) | 14% | 99% (active) | 99.3% (active) | 13% | 99% (active) | 99.2% (active) |
| CC(=O)Nc1ccc(/C=c2\sc3nnc(-c4cccnc4)n3c2=O)cc1 | 33% | 87% (active) | 89.8% (active) | 7% | 91% (active) | 88% (active) | 6% | 78% (active) | 87.2% (active) | -5% | 58% | 71% (active) | 8% | 94% (active) | 80.5% (active) | -17% | 95% (active) | 86.5% (active) |
| CC(C)(C)c1cc2c(c(C(C)(C)C)c1O)CC(=O)O2 | -6% | 74% (active) | 27.7% | -18% | 85% (active) | 45.5% | -37% | 77% (active) | 57.8% | 23% | 64% | 53.8% | -32% | 97% (active) | 72.5% (active) | -3% | 84% (active) | 73.9% (active) |
| Cc1ccc(S(=O)(=O)N/N=C(\C=C\c2ccccc2)c2ccccc2)cc1 | -1% | 32% | 59.1% | 5% | 57% | 63.9% | 24% | 47% | 59.5% | -19% | 16% | 44.4% | 15% | 49% | 41.1% | 20% | 70% (active) | 37.1% |
| CC[n+]1cnc(N)c2c(-c3ccc(Cl)cc3)cn(-c3ccc(C)cc3)c21 | -2% | 98% (active) | 93.1% (active) | -4% | 99% (active) | 95.5% (active) | -6% | 99% (active) | 97.9% (active) | -6% | 98% (active) | 46.9% | -1% | 98% (active) | 80.3% (active) | -3% | 98% (active) | 97.8% (active) |
| Nc1ccc([N+](=O)[O-])cc1Nc1c2ccccc2nc2ccccc12 | 5% | 15% | 82.3% (active) | 2% | 5% | 17.7% | 1% | 27% | 40% | -1% | 34% | -6.85% | -4% | 17% | -43.4% | 2% | 37% | 31.4% |
| CS(=O)(=O)c1ccc(C[N+]23CN4CN(CN(C4)C2)C3)cc1 | -9% | -2% | -8.25% | 0% | 13% | 14.7% | -20% | -5% | -0.8% | -8% | -4% | 43.4% | -4% | 6% | -4.75% | -9% | -4% | 1.85% |
| O=C1C(Cl)=C(N2C(=O)CCC2=O)C(=O)c2ccccc21 | 77% (active) | 98% (active) | 87.6% (active) | 99% (active) | 99% (active) | 90.4% (active) | 99% (active) | 100% (active) | 91.6% (active) | 94% (active) | 99% (active) | 89.4% (active) | 100% (active) | 99% (active) | 88.9% (active) | 72% (active) | 98% (active) | 89% (active) |
| CSC(=S)n1nc(-c2cccs2)c(N=Nc2ccc(Cl)cc2)c1C(F)(F)F | 29% | 63% | 83.8% (active) | 1% | 86% (active) | 93.4% (active) | 20% | 75% (active) | 46.5% | 14% | 49% | 65.4% | 14% | 87% (active) | 75.3% (active) | 19% | 56% | 96.1% (active) |
| CCOC(=O)C(=CCC1NCCc2c1[nH]c1ccccc21)C(=O)OCC (centres undefined) | 23% | 93% (active) | 91.2% (active) | 29% | 97% (active) | 91.7% (active) | 29% | 63% | 93.5% (active) | 28% | 59% | 92.2% (active) | 30% | 98% (active) | 92.4% (active) | 41% | 97% (active) | 91.6% (active) |
| COc1ccccc1C(=O)[O][Sn]([c]1ccccc1)([c]1ccccc1)[c]1ccccc1 | 100% (active) | 99% (active) | 99.2% (active) | 100% (active) | 100% (active) | 99.3% (active) | 99% (active) | 99% (active) | 99.3% (active) | 99% (active) | 99% (active) | 89.3% (active) | 100% (active) | 99% (active) | 99% (active) | 99% (active) | 99% (active) | 98.7% (active) |
